Test: qHTS profiling of the MIPE4 collection as inhibitors of Plasmodium falciparum (3D7) proliferation (AID 743344);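 also: scaled between DMSO vehicle wells and 0.29 µM artemisinin as full inhibition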
Details: P. falciparum 3D7 in erythrocytes, SYBR Green DNA fluorescence, 72 h; at 28.5 µM unless noted
From the text: Plasmodium falciparum is a virulent malarial parasite that kills 1-2 million people worldwide each year. Transmitted by mosquitoes, the sporozoite form of the parasite enters the blood stream to infect hepatocytes, where they become merozoites that infect red blood cells (erythrocytes). Within erythrocytes, merozoites begin a […] cycle of growth and division, after which the parasite is released to infect new red blood cells. Gametocytes, which form within erythrocytes as well, circulate in the bloodstream and are ingested by the mosquito, thereby completing the life cycle. To profile malarial isolates for differential chemical responses and to identify inhibitors of malarial growth, an assay that measures P. falciparum growth and replication within erythrocytes was employed. This assay uses a DNA binding fluorescent dye (SYBR Green) to detect parasite DNA following cell lysis. Because mature erythrocytes lack DNA, only Plasmodium-derived DNA is detected.
The SYBR Green viability assay was adapted from a method described previously (Plouffe et al., 2008). For screening 3 ul culture medium was dispensed into 1536 well black clear bottom plates (Aurora Biotechnologies) using a Multidrop Combi (Thermo Fisher Scientific Inc.), 23 nL compounds in DMSO were added by a pin tool (Kalypsys), and 5 ul of erythrocytes infected with P. falciparum (0.3% parasitemia, 2.5% hematocrit final concentration) were added. The plates were incubated at 37 C in a humidified incubator in 5% CO2 for 72 h, and 2 ul lysis buffer (20 mM Tris HCl, 10 mM EDTA, 0.16% saponin, 1.6% triton X, 10X SYBR Green I supplied as 10,000X […] by Invitrogen) was added to each well. The plates were mixed for 25 sec with gentle shaking and incubated overnight at room temperature in the dark. The following morning, fluorescence intensity at 485(14) nm excitation and 535(25) nm emission wavelengths was measured on an EnVision (Perkin Elmer) plate reader. Plate reads were normalized relative to the control inhibitor (0.29 uM artemisinin) and vehicle (DMSO) wells present on each plate and then corrected by an algorithm using vehicle-only control plates at the beginning and end of the compound plate stack.

Structure (SMILES)	parasite growth, % of DMSO control
NC(=O)c1cccc2[nH]c(-c3ccc([C@H]4CCCN4)cc3F)nc12	5.38%
Cc1c(NC(=O)c2ccc(C(C)(C)C)cc2)cccc1-c1cn(C)c(=O)c(Nc2ccc(C(=O)N3CCOCC3)cc2)n1	5.68%
COc1cccc2c1CCCC2CCCN1CCN(C2CCCCC2)CC1 (stereo not given)	6.86%
CON=C(C(=O)N[C@@H]1C(=O)N2C(C(=O)OCOC(=O)C(C)(C)C)=C(C=Cc3scnc3C)CS[C@H]12)c1csc(N)n1	60.4%
Nc1ncnc2ccccc12	84.9%
Cc1cc(OCCCc2c(C(=O)O)n(Cc3cccnc3)c3c(-c4c(COc5ccc(N6CCN([S+](C)(=O)[O-])CC6)cc5)nn(C)c4C)cccc23)cc(C)c1Cl	6.87%
CO[C@H]1C(=O)[C@]2(C)[C@@H](OC)C[C@H]3OC[C@@]3(OC(C)=O)[C@H]2[C@H](OC(=O)c2ccccc2)[C@]2(O)C[C@H](OC(=O)[C@H](O)[C@@H](NC(=O)OC(C)(C)C)c3ccccc3)C(C)=C1C2(C)C	4.99%
N#C[C@H]1C[C@H]2C[C@@H]2N1C(=O)[C@@H](N)C12CC3CC(CC(O)(C3)C1)C2	97.9%
O=C1NC(=O)C(=Cc2ccc3c(c2)OC(F)(F)O3)S1	86.7%
O=C(O)C=Cc1ccc(O)c(O)c1	53.1%
O=c1cc(N2CCOCC2)oc2c(-c3cccc4c3sc3ccccc34)cccc12	11.6%
Cc1ccc(Nc2cc(-c3cccc(N4C(=O)c5ccccc5C4=O)c3)ncn2)cc1NS(C)(=O)=O	76.1%
C=CCc1ccc(O)c(-c2ccc(O)c(CC=C)c2)c1	22.1%
Cc1[nH]c(C=C2C(=O)Nc3ccc(S(=O)(=O)Cc4c(Cl)cccc4Cl)cc32)c(C)c1C(=O)N1CCC[C@H]1CN1CCCC1	6.34%
O=c1cc(-c2cccc3c2Sc2ccccc2S3)oc(N2CCOCC2)c1	64.9%
CN(C)C1CCN(C(=O)c2ccc(NC(=O)Nc3nc(N4CCOCC4)nc(N4CCOCC4)n3)cc2)CC1	5.78%
COc1ccc(-c2coc3cc(O)ccc3c2=O)cc1	65.1%
CC(C)OC(=O)CCCC=CC[C@@H]1[C@H](C=C[C@@H](O)COc2cccc(C(F)(F)F)c2)[C@H](O)C[C@@H]1O	23.8%
CC(C)(C)COc1ccc(-n2cc(C(=O)O)cn2)cc1C#N	75%
NC(=O)NN=Cc1ccc([N+](=O)[O-])o1	13.6%

Structure (SMILES)	parasite growth, % of DMSO control
CC[C@@]1(O)C[C@H](O[C@H]2C[C@H](N(C)C)[C@H](O[C@H]3C[C@H](O)[C@H](O[C@H]4CCC(=O)[C@H](C)O4)[C@H](C)O3)[C@H](C)O2)c2c(cc3c(c2O)C(=O)c2c(O)cccc2C3=O)[C@@H]1C(=O)OC	3.31%
Cc1ccc(/C=N/NC(=O)c2ccccc2Oc2ccccc2)o1	82.9%
CC=CCC(C)C(O)C1C(=O)NC(CC)C(=O)N(C)CC(=O)N(C)C(CC(C)C)C(=O)NC(C(C)C)C(=O)N(C)C(CC(C)C)C(=O)NC(C)C(=O)NC(C)C(=O)N(C)C(CC(C)C)C(=O)N(C)C(CC(C)C)C(=O)N(C)C(C(C)C)C(=O)N1C (stereo not given)	5.34%
COc1cc2nc(-c3ccc(N4CCN(C)CC4)cc3)nc(NCCN3CCOCC3)c2cc1OC	5.09%
CN(C)CCC=C1c2ccccc2COc2ccc(CC(=O)O)cc21	91.3%
CC(=O)OC1C(C)OC(Oc2c(-c3ccc(O)cc3)oc3cc(O)cc(O)c3c2=O)C(O)C1OC(C)=O (stereo not given)	11.3%
Cc1ccc(F)c(NC(=O)Nc2ccc(-c3cccc4[nH]nc(N)c34)cc2)c1	6.52%
NC(=O)c1cnc(-c2ccc(C3(N)CCC3)cc2)c(-c2ccccc2)c1	55.3%
NC(=O)c1cccc(-c2cc(Nc3ccc(OC(F)(F)F)cc3)ncn2)c1	12.3%
O=C(O)CCC1CCC(c2cc(F)ccc2F)(S(=O)(=O)c2ccc(Cl)cc2)CC1 (stereo not given)	66.9%
Clc1ccc(CCC(Cn2ccnc2)Sc2c(Cl)cccc2Cl)cc1 (stereo not given)	5.77%
CC1(C)CCC2=C(O1)c1ccccc1C(=O)C2=O	22.8%
O=C1NC(=O)C(=Cc2ccc3nccnc3c2)S1	56.7% [at 9.64 µM]
CCOC(=O)C1=C(N)Oc2ccc(Br)cc2C1C(C#N)C(=O)OCC (stereo not given)	91.3%
C[C@]12CC[C@@H]3c4ccc(O)cc4C[C@@H](CCCCCCCCCS(=O)CCCC(F)(F)C(F)(F)F)[C@H]3[C@H]1CC[C@H]2O (stereo not given in full)	5.44%
CC1CCC(C(=O)N(c2cc(C#CC(C)(C)C)sc2C(=O)O)C2CCC(O)CC2)CC1 (stereo not given)	4.72%
N[C@H](CSC(c1ccccc1)(c1ccccc1)c1ccccc1)C(=O)O	10.7%
CCOC(CN1C(=O)[C@](CC(=O)Nc2ccc(C)cc2)(NC(=O)Nc2ccc(C)cc2)c2ccccc21)OCC	14%
Cc1c(O)cccc1C(=O)N[C@@H](CSc1ccccc1)[C@H](O)CN1C[C@H]2CCCC[C@@H]2C[C@@H]1C(=O)NC(C)(C)C	10.1%
c1cc(-c2sc(-c3ccncc3)c(-c3ccncc3)c2-c2ccncc2)ccn1	8.84%
